Data as given in PubChem BioAssay AID2284067 (EPA ToxCast).
The source made the active and inactive calls. Rule for the calls: active = hit-call score of the fitted dose curve at least 0.9, where 1 is the maximum; inactive = score below 0.9.

What follows are molecules tested against human DYRK1A CMGC Kinase, DYRK1A (gene 1859) (UniProt Q13627) (assay: ERF_FR_ENZ_hDYRK1A: Eurofins (ERF) Enzymatic Radiometric [Km ATP] KinaseProfiler LeadHunter Assay for human DYRK1A CMGC Kinase).
Experimental: ERF_FR_ENZ_hDYRK1A is a biochemical, single-readout assay that uses extracted gene-proteins in a cell-free assay. Measurements were taken 0.5 hour after chemical dosing in a 96-well plate. See DYRK1A Human CMGC Kinase Enzymatic LANCE Assay [Km ATP], Cerep.ERF_FR_ENZ_hDYRK1A is an assay component calculated from the ERF_FR_ENZ_hDYRK1A assay. It is designed to measure enzyme activity using a type of enzyme reporter as detected by fluorescence intensity with LANCE technology.Data from the assay component ERF_FR_ENZ_hDYRK1A was analyzed at the assay endpoint, ERF_FR_ENZ_hDYRK1A, in the positive analysis fitting direction relative to DMSO as the negative control and baseline of activity. Using a type of enzyme reporter, loss-of-signal activity can be used to understand changes in enzymatic activity as they relate to gene DYRK1A. To generalize the intended target to other relatable targets, this assay endpoint is annotated to the kinase intended target family, where the subfamily is serine/threonine kinase.
DYRK1A (h) is incubated with 8 mM MOPS pH 7.0, 0.2 mM EDTA, 50 uM […], 10 mM MgAcetate and [gamma-33P]-ATP (specific activity and concentration as required). The reaction is initiated by the addition of the Mg/ATP mix. After incubation for 40 minutes at room temperature, the reaction is stopped by the addition of phosphoric acid to […] a concentration of 0.5%. […]

| Structure (SMILES) | AC50 |
| --- | --- |
| O=C(/C=C/c1ccc(O)cc1)CC(=O)/C=C/c1ccc(O)cc1 | 128 nM (active) |
